Laboratory results reported in the supplement of paper PMC3334620.
Whole data set: some 33,000 sequences, median “E-score (-0.5 to 0.5)” near -0.0034, cut for the highest 2% near 0.25. What follows is part of a selection rich in the highest values, with near analogues and random picks from the rest.

molecular target: T1, Yap3 (UniProt P38749); assay: PBM E-score (8-mer binding enrichment) (E-score (-0.5 to 0.5)); higher = stronger / more preferred TF binding; details: protein concentration: 100 nM; construct: GST-full length
T1 sequence: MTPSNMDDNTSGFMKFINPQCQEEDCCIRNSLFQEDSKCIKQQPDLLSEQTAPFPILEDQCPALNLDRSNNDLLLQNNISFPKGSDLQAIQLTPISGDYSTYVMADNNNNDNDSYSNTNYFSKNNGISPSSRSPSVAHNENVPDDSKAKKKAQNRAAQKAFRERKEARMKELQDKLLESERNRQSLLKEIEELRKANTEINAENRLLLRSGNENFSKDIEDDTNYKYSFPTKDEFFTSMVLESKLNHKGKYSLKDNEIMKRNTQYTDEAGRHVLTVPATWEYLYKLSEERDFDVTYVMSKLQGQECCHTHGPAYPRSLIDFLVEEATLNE
Method: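 Universal 'all 10-mer' protein binding microarrays (Agilent AMADID 015681) probed with GST-tagged S. cerevisiae TFs (full-length or DBD) made by in vitro transcription/translation (PURExpress), about 100-200 nM. Bound TF was detected with fluorescent anti-GST. Each ungapped 8-mer (which stands for itself and its reverse complement) is scored by the PBM enrichment score (E-score), a modified Wilcoxon-Mann-Whitney statistic from -0.5 to +0.5, computed with the Universal PBM Analysis Suite. Scale: above 0.35 generally sequence-specific binding.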

Sequence | PBM E-score
CAAGCTAA | -0.0766
TAATAAGA | 0.136
ACCACAGT | 0.143
AATCCTCT | -0.127
AAGTAAAG | 0.103
AAAGACCT | 0.0294
AAAAAAAC | 0.151
AACGCGAG | 0.126
GATAGTAA | 0.11
GGCGAAAC | 0.0862
TAAAAACA | 0.246
CTATCTCA | -0.0511
AACGATAT | 0.269
ACAAAAAA | 0.234
AAGTACTT | -0.202
CATCTCAA | 0.108
AATAGTAA | 0.258
ATTTTCTC | 0.0752
ATTCAATC | 0.0991
ACTCGAGC | 0.0632
ATCTAAGG | 0.0735
TATAGAAA | 0.0802
CCAAATAC | -0.144
ACGTAACG | 0.208
CAATATAC | 0.112

Sequence | PBM E-score
CTCTGCAC | -0.173
GGCGGTGA | 0.132
ATTAGTCG | 0.12
CGAGCCAC | -0.228
ATCTAGAT | -0.0211
TCCTCTCA | 0.0272
CGTTGTGA | -0.0712
GTTCATAA | 0.0365
GAAATTAC | 0.265
GCGTTAGA | 0.0241
ACGCGCAC | -0.015
CATATTTA | 0.185
GAACCAAC | 0.00249
ATACAAAT | 0.173
CCGCTAGG | -0.128
CAACATAG | 0.144
GATTTCCC | 0.124
TATAATAA | 0.287
TCGCGTAA | 0.302
GGAACAAA | 0.311
GCGATCGC | 0.191
ATTACCAA | 0.271
GTAGGGAA | 0.0975
TAACATAA | 0.337
CCAAAGAA | 0.124

Sequence | PBM E-score
CATCAACA | 0.255
TACCACAA | 0.123
TATTAGAA | 0.287
CTCTATTA | 0.0839
ATTTTCAC | 0.174
AAAATATG | 0.256
AAATAAGT | 0.145
AACAATTG | -0.0238
AAAACTAA | 0.298
TATCTGCA | 0.0463
GAATAGAA | 0.125
ACGGCTAT | -0.0939
CGGTTACC | -0.159
AAGACAAG | 0.045
ATATATAC | 0.299
CGGGTAAC | -0.0884
AAGCATTA | 0.106
ATTACGAC | 0.269
GCTGTGCA | -0.205
AGCTTGCG | -0.219
ATATTTTC | 0.261
TCATATAA | 0.203
AGGATTAC | 0.125
CTGTTCAA | 0.0116
GAAATACC | 0.0809

Sequence | PBM E-score
AGGTGCCG | -0.101
CCTCAGGC | -0.249
ACTATTAC | 0.149
GCACTAAA | 0.179
GTAATTTA | 0.238
ATTAATAA | 0.405
AAACGATA | 0.0765
ACAGGGTG | -0.126
CTATGATA | 0.0744
GAGATACA | 0.167
CCTAAGCG | -0.033
ATAGAGAT | 0.166
GACATGTA | 0.162
ATGACTAA | 0.431
ATACCTAA | 0.273
AAGAAGGG | -0.0033
CAATATAA | 0.307
CGTAATTA | 0.335
CCCAACGA | -0.0115
CTACGCGC | -0.0286
GATCTTGA | 0.0634
AGTACCAA | 0.281
ATGTAGTA | 0.237
CGTAAATC | -0.00431
